Data from PubChem BioAssay (Tox21).
Where “and” joins values, the source holds several entries; their conditions need not be identical. Identical values can stand only once. A structure can be active in one record and inactive in another. Calls of active or inactive are those of the source. Unless noted, calls follow the shape of the dose curve; as a rule, active = well fitted curve in the direction sought with a large enough effect in the repeat runs; inconclusive = weak or mixed curves; inactive = no such curve, though single readings can be large; an effect the other way counts as inactive or inconclusive.

Columns and labels:
[1] = qHTS assay to identify small molecule antagonists of the glucocorticoid receptor (GR) signaling pathway - cell viability counter screen (AID 720693); also: nearly all actives have a fitted effect of over 55% in size
[2] = qHTS assay for identifying genotoxic compounds that show differential cytotoxicity against isogenic chicken DT40 cell lines with known DNA damage response pathways - wild type cell line (AID 743012); also: nearly all actives have a fitted effect of over 60% in size
In short: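 Parental DNA repair-proficient DT40 cells, 300 per well, were pre-incubated ~0.5 h at 37 C/5% CO2, pin-dosed with compounds in DMSO, then incubated 40 h. Viability was read as CellTiter-Glo luminescence after 30 min at room temperature.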

[3] = qHTS assay for identifying genotoxic compounds that show differential cytotoxicity against isogenic chicken DT40 cell lines with known DNA damage response pathways - Rev3 mutant cell line (AID 743014); also: nearly all actives have a fitted effect of over 55% in size; also: potency is read from the fitted curve at half-maximal effect
[4] = qHTS assay for identifying genotoxic compounds that show differential cytotoxicity against isogenic chicken DT40 cell lines with known DNA damage response pathways - Rad54/Ku70 mutant cell line (AID 743015); also: nearly all actives have a fitted effect of over 60% in size
[5] = qHTS assay to identify small molecule antagonists of the androgen receptor (AR) signaling pathway - cell viability counter screen (AID 743033; also: nearly all actives have a fitted effect of over 45% in size)
[6] = molecular target: Androgen receptor (Homo sapiens) (UniProt P10275); assay: qHTS assay to identify small molecule antagonists of the androgen receptor (AR) signaling pathway (AID 743035; active = well fitted inhibition curve with a large enough effect in the signal ratio in the repeat runs, not every such curve was filed as active; inconclusive = weak or mixed curves, or effect the other way; inactive = no such curve, though single readings can be large or run the other way; the % refers to the signal ratio)
Chain of Androgen receptor (Homo sapiens) (P10275 whole entry, looked up): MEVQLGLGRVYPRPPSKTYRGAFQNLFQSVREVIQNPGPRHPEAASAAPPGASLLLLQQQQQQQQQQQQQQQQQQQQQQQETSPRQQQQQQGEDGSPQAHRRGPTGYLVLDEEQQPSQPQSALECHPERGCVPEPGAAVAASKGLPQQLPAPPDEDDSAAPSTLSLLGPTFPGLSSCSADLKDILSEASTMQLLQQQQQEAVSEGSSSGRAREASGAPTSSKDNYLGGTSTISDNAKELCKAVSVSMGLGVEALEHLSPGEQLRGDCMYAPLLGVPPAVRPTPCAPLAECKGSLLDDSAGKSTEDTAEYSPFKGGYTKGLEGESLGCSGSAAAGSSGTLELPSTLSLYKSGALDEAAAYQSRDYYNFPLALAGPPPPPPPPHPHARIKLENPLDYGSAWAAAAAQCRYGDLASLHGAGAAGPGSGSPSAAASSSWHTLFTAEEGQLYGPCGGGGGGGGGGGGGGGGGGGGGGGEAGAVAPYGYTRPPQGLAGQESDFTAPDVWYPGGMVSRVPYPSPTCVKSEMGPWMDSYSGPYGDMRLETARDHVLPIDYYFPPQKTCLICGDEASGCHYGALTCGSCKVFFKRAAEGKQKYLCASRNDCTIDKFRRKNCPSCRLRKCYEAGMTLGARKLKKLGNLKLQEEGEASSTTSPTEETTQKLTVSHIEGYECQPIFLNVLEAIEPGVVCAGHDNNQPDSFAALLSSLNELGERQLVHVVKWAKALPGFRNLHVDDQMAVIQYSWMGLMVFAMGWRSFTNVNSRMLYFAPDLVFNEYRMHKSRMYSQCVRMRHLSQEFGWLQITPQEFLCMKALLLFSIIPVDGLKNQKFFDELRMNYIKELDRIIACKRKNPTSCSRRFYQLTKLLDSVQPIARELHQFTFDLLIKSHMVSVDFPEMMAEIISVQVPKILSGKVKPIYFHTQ
In short: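 HEK293 cells stably carrying a UAS-driven beta-lactamase reporter (AR-UAS-bla GripTite) were plated for 4 h at 37C, then given compound and the agonist R1881 and incubated 16 h. Reporter activity was read by LiveBLAzer B/G FRET fluorescence after 2 h at room temperature.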

[7] = molecular target: Androgen receptor (Homo sapiens) (UniProt P10275); assay: qHTS assay to identify small molecule agonists of the androgen receptor (AR) signaling pathway using the MDA cell line (AID 743040; also: nearly all actives have a fitted effect of over 20% in size)
In short: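 MDA-kb2 breast carcinoma cells stably carrying an MMTV-driven luciferase reporter (AR- and GR-responsive) were seeded and held 5 h at 37C, 0% CO2, then exposed to compounds in DMSO for 16 h. Luminescence was read 30 min after ONE-Glo addition.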

[8] = qHTS assay to identify small molecule antagonists of the androgen receptor (AR) signaling pathway using the MDA cell line - cell viability counter screen (AID 743041; also: nearly all actives have a fitted effect of over 45% in size)
In short: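 MDA-kb2 AR-luc human breast carcinoma cells (MMTV-luciferase, AR/GR responsive) were treated with compounds plus R1881 agonist for 16 h at 37 °C. Viability was read as CellTiter-Fluor fluorescence in the same wells as the reporter assay.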

[9] = molecular target: Androgen receptor (Homo sapiens) (UniProt P10275); assay: qHTS assay to identify small molecule antagonists of the androgen receptor (AR) signaling pathway using the MDA cell line (AID 743042; also: nearly all actives have a fitted effect of over 55% in size)
In short: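 MDA-kb2 cells (human breast carcinoma, stably carrying an MMTV-luciferase reporter responsive to AR and GR) were plated at 3,000 cells/well and preincubated 5 hr at 37C, then given compound plus R1881 agonist for 16 h. ONE-Glo luminescence was read.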

[10] = qHTS assay to identify small molecule antagonists of the thyroid receptor (TR) signaling pathway - cell viability counter screen (AID 743064); also: nearly all actives have a fitted effect of over 50% in size
In short: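 In-well cytotoxicity read by CellTiter-Fluor (30 min, 37 C) following 23.5 h exposure of GH3 cells bearing a TRE-luciferase sensor. Compounds were added alongside 1 nM (final) T3 to drive TR transactivation.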

[11] = system: thyroid hormone receptor (rat, GH3 cells); assay: qHTS assay to identify small molecule agonists of the thyroid receptor (TR) signaling pathway (AID 743066; calls by dose curve)
[12] = molecular target: Estrogen receptor (Homo sapiens) (UniProt P03372); assay: qHTS assay to identify small molecule antagonists of the estrogen receptor alpha (ER-alpha) signaling pathway (AID 743069; active = well fitted curve in the direction sought with a large enough effect in the signal ratio in the repeat runs, not every such curve was filed as active; inconclusive = weak or mixed curves, or effect the other way; inactive = no such curve, though single readings can be large or run the other way; the % refers to the signal ratio)
Chain of Estrogen receptor (Homo sapiens) (P03372 whole entry, looked up): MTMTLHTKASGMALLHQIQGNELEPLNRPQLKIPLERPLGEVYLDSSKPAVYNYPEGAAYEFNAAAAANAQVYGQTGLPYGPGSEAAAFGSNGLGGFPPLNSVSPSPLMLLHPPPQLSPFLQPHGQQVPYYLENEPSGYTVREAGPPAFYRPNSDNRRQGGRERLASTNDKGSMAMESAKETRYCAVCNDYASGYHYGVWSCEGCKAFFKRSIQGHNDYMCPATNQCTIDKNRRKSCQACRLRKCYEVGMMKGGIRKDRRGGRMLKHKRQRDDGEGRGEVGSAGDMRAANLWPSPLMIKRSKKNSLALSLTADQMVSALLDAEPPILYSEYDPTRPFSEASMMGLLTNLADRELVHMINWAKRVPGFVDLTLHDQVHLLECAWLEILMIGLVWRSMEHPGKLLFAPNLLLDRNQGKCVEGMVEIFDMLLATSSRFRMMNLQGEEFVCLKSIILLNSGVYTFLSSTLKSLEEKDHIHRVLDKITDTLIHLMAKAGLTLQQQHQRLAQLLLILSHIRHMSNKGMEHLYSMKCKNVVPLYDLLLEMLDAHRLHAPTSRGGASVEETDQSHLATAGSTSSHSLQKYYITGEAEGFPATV
In short: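 HEK293 cells stably carrying an ER-alpha-UAS-bla beta-lactamase reporter were pre-cultured overnight in 2% charcoal-stripped FBS medium. Test compounds in DMSO were added together with 17beta-estradiol for 18 hr at 37C. Read-out was fluorescence after 2 hr with LiveBLAzer B/G FRET substrate at room temperature.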

[13] = qHTS assay to identify small molecule antagonists of the estrogen receptor alpha (ER-alpha) signaling pathway - cell viability counter screen (AID 743074; calls by dose curve; also: nearly all actives have a fitted effect of over 45% in size)
[14] = molecular target: Estrogen receptor (Homo sapiens) (UniProt P03372); assay: qHTS assay to identify small molecule agonists of the estrogen receptor alpha (ER-alpha) signaling pathway (AID 743075; calls by dose curve; also: potency is read from the fitted curve at half-maximal effect)
[15] = molecular target: Estrogen receptor (Homo sapiens) (UniProt P03372); assay: qHTS assay to identify small molecule agonists of the estrogen receptor alpha (ER-alpha) signaling pathway using the BG1 cell line (AID 743079); also: nearly all actives have a fitted effect of over 20% in size; also: potency is read from the fitted curve at half-maximal effect
[16] = qHTS assay to identify small molecule antagonists of the estrogen receptor alpha (ER-alpha) signaling pathway using the BG1 cell line (AID 743080; calls by dose curve;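 also: BG1 cells stimulated with 17beta-estradiol alongside compound; series mostly up to about 70 µM; nearly all actives have a fitted effect of over 25% in size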)
In short: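 Endogenous full-length ER-alpha in BG1-Luc-4E2 cells drives a stably integrated 4×ERE luciferase gene; compounds were tested against 17beta-estradiol over 21.5 h, with luminescence and multiplexed viability fluorescence recorded.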

[17] = qHTS assay to identify small molecule antagonists of the estrogen receptor alpha (ER-alpha) signaling pathway using the BG1 cell line - cell viability counter screen (AID 743081);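 also: compound given together with 17beta-estradiol as the ER stimulus; series mostly up to about 70 µM; nearly all actives have a fitted effect of over 45% in size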
Aromatase (Homo sapiens) = Aromatase (Homo sapiens) (UniProt P11511); assay: qHTS assay to identify aromatase inhibitors (AID 743083); also: series mostly up to about 70 µM; nearly all actives have a fitted effect of over 55% in size
Chain of Aromatase (Homo sapiens) (P11511 whole entry, looked up): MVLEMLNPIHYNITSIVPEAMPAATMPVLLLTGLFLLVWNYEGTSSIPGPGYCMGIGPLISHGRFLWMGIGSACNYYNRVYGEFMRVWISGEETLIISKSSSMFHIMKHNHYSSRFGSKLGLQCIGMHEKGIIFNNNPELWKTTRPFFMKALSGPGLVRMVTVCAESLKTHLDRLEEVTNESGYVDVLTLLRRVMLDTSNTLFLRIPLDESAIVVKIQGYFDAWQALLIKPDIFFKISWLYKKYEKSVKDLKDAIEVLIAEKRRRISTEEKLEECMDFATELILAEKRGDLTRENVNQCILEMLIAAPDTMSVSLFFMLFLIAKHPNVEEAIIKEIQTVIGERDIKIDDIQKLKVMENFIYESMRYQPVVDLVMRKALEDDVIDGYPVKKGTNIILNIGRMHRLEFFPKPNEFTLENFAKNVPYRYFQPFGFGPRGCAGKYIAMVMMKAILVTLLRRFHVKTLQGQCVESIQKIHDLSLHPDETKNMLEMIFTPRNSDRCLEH

[18] = qHTS assay to identify aromatase inhibitors - cell viability counter screen (AID 743084)
[19] = qHTS assay to identify small molecule antagonists of the thyroid receptor (TR) signaling pathway (AID 743065)
In short: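 GH3.TRE-Luc rat pituitary cells carrying two TR response elements driving luciferase were plated for 4 h, given compound plus 1 nM T3 (final), and incubated 23.5 h at 37 C. ONE-Glo luminescence measured reporter inhibition; CellTiter-Fluor fluorescence tracked cytotoxicity.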

Measured: Potency

CCN(CC)c1ccccc1
inactive: [1] | [2] | [3] | [4] | [5] | [6] | [7] | [8] | [9] | [10] | [11] | [12] | [13] | [14] | [15] | [16] | [17] | Aromatase (Homo sapiens) | [18]

O=c1[nH]c(=O)[nH]c(=O)[nH]1
inactive: [1] | [2] | [3] | [4] | [6] | [7] | [8] | [9] | [10] | [19] | [11] | [13] | [17] | Aromatase (Homo sapiens) | [18]

Clc1ccc(Cl)cc1
inactive: [1] | [2] | [3] | [4] | [5] | [8] | [10] | [19] | [11] | [12] | [13] | [14] | [15] | [16] | [17] | Aromatase (Homo sapiens) | [18]

O=NN1CCCC1
inactive: [1] | [2] | [3] | [4] | [8] | [10] | [19] | [11] | [12] | [13] | [14] | [15] | [16] | [17] | Aromatase (Homo sapiens) | [18]

c1ccc2c(c1)oc1ccccc12
inactive: [1] | [2] | [3] | [5] | [8] | [10] | [19] | [11] | [13] | [17]

CCC[CH2][Sn]([Cl])([Cl])[Cl]
inactive: [1] | [2] | [3] | [4] | [8] | [10] | [19] | [11] | [12] | [13] | [14] | [15] | [16] | [17] | Aromatase (Homo sapiens) | [18]

Cc1cc(Cl)ccc1O
inactive: [1] | [2] | [3] | [4] | [8] | [10] | [19] | [11] | [13] | [17] | Aromatase (Homo sapiens) | [18]

CC(C#N)CCC#N (stereo not drawn)
inactive: [1] | [2] | [3] | [4] | [8] | [10] | [11] | [12] | [13] | [14] | [15] | [16] | [17] | Aromatase (Homo sapiens) | [18]

CC(C)N1C(=O)c2ccccc2NS1(=O)=O
inactive: [1] | [2] | [3] | [5] | [8] | [10] | [19] | [11] | [12] | [13] | [14] | [15] | [16] | [17] | Aromatase (Homo sapiens) | [18]

O=[N+]([O-])c1ccc([As](=O)(O)O)cc1
inactive: [1] | [2] | [3] | [5] | [8] | [10] | [19] | [11] | [12] | [13] | [14] | [15] | [16] | [17] | Aromatase (Homo sapiens) | [18]

Clc1cccc(Cl)c1Cl
inactive: [1] | [2] | [3] | [4] | [8] | [10] | [11] | [13] | [17] | Aromatase (Homo sapiens) | [18]

BrCCBr
18.8 µM (active) and inactive: [3]
inactive: [1] | [2] | [5] | [8] | [10] | [19] | [11] | [12] | [13] | [14] | [15] | [16] | [17] | Aromatase (Homo sapiens) | [18]

c1ccc(-c2ccccc2)cc1
inactive: [1] | [2] | [3] | [5] | [6] | [7] | [8] | [9] | [10] | [11] | [12] | [13] | [14] | [15] | [16] | [17] | Aromatase (Homo sapiens) | [18]

O=[N+]([O-])c1ccccc1
inactive: [1] | [2] | [3] | [5] | [8] | [10] | [19] | [11] | [12] | [13] | [14] | [15] | [16] | [17] | Aromatase (Homo sapiens) | [18]

CC1C=[C-]C=C1.[C-]#[O+].[C-]#[O+].[C-]#[O+].[Mn]
inactive: [1] | [2] | [3] | [5] | [8] | [10] | [19] | [11] | [12] | [13] | [14] | [15] | [16] | [17] | Aromatase (Homo sapiens) | [18]

NCCc1ccc(O)cc1
inactive: [1] | [2] | [3] | [4] | [8] | [10] | [19] | [11] | [12] | [13] | [14] | [16] | [17] | Aromatase (Homo sapiens) | [18]
inactive and 68 µM (active): [15]

O=S(=O)(c1ccc(O)cc1)c1ccc(O)cc1
active: [14] 15.6 µM [inconclusive] and 24.5 µM [inconclusive] | [15] 3.88 µM and 1.93 µM
inactive: [1] | [2] | [3] | [5] | [8] | [10] | [19] | [11] | [12] | [13] | [16] | [17] | Aromatase (Homo sapiens) | [18]

CC(NC(C)(C)C)C(=O)c1cccc(Cl)c1 (stereo not drawn)
inactive and 23 µM (active): [3]
inactive: [1] | [2] | [5] | [8] | [10] | [19] | [11] | [13] | [17] | Aromatase (Homo sapiens) | [18]
